# Records with an inconclusive call do not appear. Where a call stands in place of a potency, no number is given. Calls of active or inactive are those of the source. Unless noted, the call rests on the fitted dose curve; in most records, active means well fitted curve in the direction sought with a large enough effect in the repeat runs; inconclusive means weak or mixed curves; inactive means no such curve, though single readings can be large; an effect the other way counts as inactive or inconclusive.
# Experiments:
# [1] = molecular target: Acetylcholinesterase (Homo sapiens) (UniProt P22303); assay: Acetylcholinesterase (AChE) small molecule antagonists: fluorescence cell-based qHTS assay (AID 1347398; calls by dose curve; further: potency means the concentration at half of the fitted maximal effect; nearly all actives have a fitted effect of over 50% in size); conditions: Potency: AChE activity; outcome: AChE activity
# Outline: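 Using neuroblastoma SH-SY5Y cells as the enzyme source, test chemicals are preincubated 30 min at 37 C; AChE-driven acetylthiocholine cleavage is then quantified by thiocholine-dependent Thiolite Green fluorescence after 40 min at room temperature.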
# [2] = molecular target: Acetylcholinesterase (Homo sapiens) (UniProt P22303); assay: Acetylcholinesterase (AChE) small molecule antagonists: enzyme-based qHTS assay with human liver microsomes (AID 1347399; calls by dose curve; further: nearly all actives have a fitted effect of over 60% in size); conditions: Potency: qHTS inhibition; outcome: qHTS inhibition
# Outline: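 Recombinant human AChE (50 mU/mL in the enzyme mix) and human liver microsomes (0.25 mg/mL final) were preincubated with compound and NADPH (0.25 mg/mL final) for 30 min at 37 C. Acetylthiocholine/DTNB was then added; thiocholine was read colorimetrically after 10 min at room temperature.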
# [3] = qHTS assay for small molecule agonists of the p53 signaling pathway (AID 651631; calls by dose curve; further: nearly all actives have a fitted effect of over 15% in size)
# Outline: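 HCT-116 p53RE-bla reporter line, 16 h compound treatment at 37 °C, then fluorescence after 2 h with B/G FRET substrate.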
# [4] = qHTS assay for small molecules that induce genotoxicity in human embryonic kidney cells expressing luciferase-tagged ATAD5 (AID 651632); further: nearly all actives have a fitted effect of over 15% in size
# Outline: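 A rise in luciferase signal from ATAD5-tagged HEK293T cells marks genetic stress. Cells were exposed to compounds for 16 hr at 37C, 5% CO2, then luciferase was quantified after a 30 min room-temperature incubation with Amplite.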
# [5] = qHTS assay for small molecule agonists of the p53 signaling pathway - cell viability (AID 651633; calls by dose curve;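 further: p53RE-bla HCT reporter cells with a stable beta-lactamase p53 reporter; series mostly up to about 83 µM; nearly all actives have a fitted effect of over 30% in size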)
# Outline: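 p53RE-bla cells, seeded at 4,000 per well and rested 5 h at 37 C/5% CO2, received compounds in DMSO for 16 h at 37 C. CellTiter-Glo was then added, and luminescence was read after 30 min at room temperature to gauge cytotoxicity.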
# [6] = qHTS assay for small molecules that induce genotoxicity in human embryonic kidney cells expressing luciferase-tagged ATAD5 - cell viability (AID 651634; calls by dose curve; further: nearly all actives have a fitted effect of over 25% in size)
# Outline: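 Cytotoxicity counter-readout: after 15.5 hr compound treatment at 37C, live-cell protease activity in ATAD5-luciferase HEK293T cells measured by CellTiter-Fluor fluorescence, 30 min development at 37C.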
# [7] = qHTS assay for small molecule disruptors of the mitochondrial membrane potential - cell viability (AID 720634; calls by dose curve;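 further: human HepG2 liver cancer cells; series mostly up to about 83 µM; nearly all actives have a fitted effect of over 20% in size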)
# Outline: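 Cytotoxicity was quantified from ATP content by CellTiter-Glo luminescence in the same wells as the MMP dye read-out. HepG2 (2,000 cells/well) were plated overnight and exposed to compounds for 1 hr at 37 C.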
# [8] = qHTS assay to test for compound auto fluorescence at 535 nm (green) in HepG2 cells (AID 720675)
# [9] = qHTS assay to test for compound auto fluorescence at 460 nm (blue) in HEK293 cells (AID 720678)
# Outline: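 Blue-channel (Ex/Em 405/460 nm) intensity measured in HEK293 cultures after overnight compound exposure at 37C; signal expressed relative to triamterene. Cells plated 2,000 per well in 10% dialyzed FBS medium and allowed 4-5 hr to attach.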
# [10] = qHTS assay to test for compound auto fluorescence at 590 nm (red) in HEK293 cells (AID 720679)
# Outline: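 Red-channel autofluorescence (Ex/Em 540/590 nm; Rose Bengal sodium reference) was measured after overnight 37C, 5% CO2 exposure of attached HEK293 cells, 2,000 per well in medium with 10% dialyzed FBS.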
# [11] = qHTS assay to test for compound auto fluorescence at 535 nm (green) in HEK293 cells (AID 720680)
# [12] = qHTS assay to test for compound auto fluorescence at 460 nm (blue) in HEK293 cell free culture (AID 720681)
# Outline: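 Test compounds were pinned into cell-free culture medium (DMEM with 10% FBS) and fluorescence was read directly at Ex/Em 405/460 nm. Signals were expressed as fluorescence equivalents of triamterene, with DMSO vehicle as control.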
# [13] = qHTS assay to test for compound auto fluorescence at 535 nm (green) in HEK293 cell free culture (AID 720682)
# Outline: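 Steps: dispense DMEM/10% FBS into empty wells; pin in compound or DMSO; measure fluorescence at 485/535 nm. Values are fluorescein equivalents.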
# [14] = qHTS assay to test for compound auto fluorescence at 590 nm (red) in HEK293 cell free culture (AID 720683)
# Outline: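 Tox21 10K library compounds were pinned into cell-free DMEM with 10% FBS and fluorescence was read at excitation 540 nm. Activity is expressed as Rose Bengal sodium equivalency.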
# [15] = qHTS assay to test for compound auto fluorescence at 590 nm (red) in HepG2 cell free culture (AID 720684)
# Outline: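 Ex 540 / Em 590 nm read of compound in cell-free MEM (10% FBS). Rose Bengal sodium reference.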
# [16] = qHTS assay to test for compound auto fluorescence at 460 nm (blue) in HepG2 cell free culture (AID 720685)
# Outline: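 Cell-free plates of MEM plus 10% FBS received 23 nL compound or DMSO vehicle; blue-channel (405/460 nm) intensity scored against triamterene as reference fluorophore.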
# [17] = qHTS assay to test for compound auto fluorescence at 535 nm (green) in HepG2 cell free culture (AID 720686)
# [18] = qHTS assay to test for compound auto fluorescence at 460 nm (blue) in HepG2 cells (AID 720687)
# Outline: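 Cells (2,000/well in MEM with 10% FBS) attached overnight at 37 C, then were exposed to compound or DMSO for 1 hr at 37 C, 5% CO2. Fluorescence read at Ex/Em 405/460 nm, expressed as triamterene-equivalent signal.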
# [19] = qHTS assay to identify small molecule antagonists of the glucocorticoid receptor (GR) signaling pathway - cell viability counter screen (AID 720693); further: nearly all actives have a fitted effect of over 55% in size
# [20] = qHTS assay for identifying genotoxic compounds that show differential cytotoxicity against isogenic chicken DT40 cell lines with known DNA damage response pathways - Rad54/Ku70 mutant cell line (AID 743015); further: potency means the concentration at half of the fitted maximal effect; nearly all actives have a fitted effect of over 60% in size
# [21] = qHTS assay to identify small molecule antagonists of the androgen receptor (AR) signaling pathway - cell viability counter screen (AID 743033; further: nearly all actives have a fitted effect of over 45% in size)
# [22] = qHTS assay to identify small molecule antagonists of the thyroid receptor (TR) signaling pathway - cell viability counter screen (AID 743064); further: potency means the concentration at half of the fitted maximal effect; nearly all actives have a fitted effect of over 50% in size
# Outline: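 Plate GH3.TRE-Luc cells; incubate 4 h at 37 °C; add compound, then T3 to 1 nM final; incubate 23.5 h; add CellTiter-Fluor; incubate 30 min at 37 °C, 5% CO2; read fluorescence.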
# [23] = qHTS assay to identify small molecule antagonists of the thyroid receptor (TR) signaling pathway (AID 743065); further: potency means the concentration at half of the fitted maximal effect; nearly all actives have a fitted effect of over 55% in size
# Outline: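 GH3.TRE-Luc rat pituitary cells carrying two TR response elements driving luciferase were plated for 4 h, given compound plus 1 nM T3 (final), and incubated 23.5 h at 37 C. ONE-Glo luminescence measured reporter inhibition; CellTiter-Fluor fluorescence tracked cytotoxicity.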
# [24] = test system: thyroid hormone receptor (rat, GH3 cells); assay: qHTS assay to identify small molecule agonists of the thyroid receptor (TR) signaling pathway (AID 743066; calls by dose curve)
# [25] = molecular target: Estrogen receptor (Homo sapiens) (UniProt P03372); assay: qHTS assay to identify small molecule antagonists of the estrogen receptor alpha (ER-alpha) signaling pathway (AID 743069; active means well fitted curve in the direction sought with a large enough effect in the signal ratio in the repeat runs, not every such curve was filed as active; the % refers to the signal ratio)
# Outline: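 A 17beta-estradiol challenge was applied right after compound transfer to ER-alpha-UAS-bla HEK293 cells previously kept in charcoal-stripped serum. Plates stood 18 hr at 37C and 5% CO2; fluorescence was read following 2 hr FRET substrate loading at room temperature.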
# [26] = qHTS assay to identify small molecule antagonists of the estrogen receptor alpha (ER-alpha) signaling pathway - cell viability counter screen (AID 743074; calls by dose curve;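 further: HEK293 cells carrying ER-alpha-UAS-bla reporter stimulated with 17beta-estradiol; nearly all actives have a fitted effect of over 45% in size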)
# [27] = molecular target: Estrogen receptor (Homo sapiens) (UniProt P03372); assay: qHTS assay to identify small molecule agonists of the estrogen receptor alpha (ER-alpha) signaling pathway (AID 743075; calls by dose curve;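 further: HEK293 GripTite cells with ER-alpha and UAS-driven beta-lactamase reporter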)
# [28] = molecular target: Estrogen receptor (Homo sapiens) (UniProt P03372); assay: qHTS assay to identify small molecule agonists of the estrogen receptor alpha (ER-alpha) signaling pathway using the BG1 cell line (AID 743079); further: nearly all actives have a fitted effect of over 20% in size
# [29] = qHTS assay to identify small molecule antagonists of the estrogen receptor alpha (ER-alpha) signaling pathway using the BG1 cell line (AID 743080; calls by dose curve;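 further: BG1 cells stimulated with 17beta-estradiol alongside compound; series mostly up to about 70 µM; nearly all actives have a fitted effect of over 25% in size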)
# Outline: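 Luciferase inhibition measured with ONE-Glo after 30 min at RT in BG1Luc4E2 cells given test compounds and 17beta-estradiol for 21.5 h at 37 C; CellTiter-Fluor viability read in the same wells beforehand.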
# [30] = qHTS assay to identify small molecule antagonists of the estrogen receptor alpha (ER-alpha) signaling pathway using the BG1 cell line - cell viability counter screen (AID 743081);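 further: compound given together with 17beta-estradiol as the ER stimulus; potency means the concentration at half of the fitted maximal effect; nearly all actives have a fitted effect of over 45% in size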
# Aromatase (Homo sapiens) = Aromatase (Homo sapiens) (UniProt P11511); assay: qHTS assay to identify aromatase inhibitors (AID 743083); further: series mostly up to about 70 µM; nearly all actives have a fitted effect of over 55% in size
# [31] = qHTS assay to identify aromatase inhibitors - cell viability counter screen (AID 743084);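 further: cells stimulated with testosterone during compound exposure; nearly all actives have a fitted effect of over 55% in size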
# [32] = molecular target: Aryl hydrocarbon receptor (Homo sapiens) (UniProt P35869); assay: qHTS assay to identify small molecule that activate the aryl hydrocarbon receptor (AhR) signaling pathway (AID 743085);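 further: HG2L7.5c1 human HepG2 liver cells with stably integrated DRE-driven firefly reporter; series mostly up to about 70 µM; nearly all actives have a fitted effect of over 15% in size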
# Outline: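 Steps: seed HepG2-AhR-luc cells; allow 5 h at 37C; pin-transfer test compound or vehicle; incubate 24 h at 37C; add viability dye (30 min, 37C) and read fluorescence; add luciferase substrate (30 min, RT) and read luminescence.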
# [33] = qHTS assay to identify small molecule that activate the aryl hydrocarbon receptor (AhR) signaling pathway - cell viability counter screen (AID 743086);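 further: HepG2 liver cells carrying the AhR DRE luciferase reporter; series mostly up to about 70 µM; nearly all actives have a fitted effect of over 45% in size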
# Outline: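 HepG2-AhR-luc (HG2L7.5c1) cells, 4000/well, were preincubated 5 h at 37C, exposed to compound in qHTS format for 24 hr at 37C, then given CellTiter-Fluor for 30 min; viability was read as fluorescence in the reporter wells.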
# Acetylcholinesterase (Homo sapiens), sequence (P22303 whole entry, looked up): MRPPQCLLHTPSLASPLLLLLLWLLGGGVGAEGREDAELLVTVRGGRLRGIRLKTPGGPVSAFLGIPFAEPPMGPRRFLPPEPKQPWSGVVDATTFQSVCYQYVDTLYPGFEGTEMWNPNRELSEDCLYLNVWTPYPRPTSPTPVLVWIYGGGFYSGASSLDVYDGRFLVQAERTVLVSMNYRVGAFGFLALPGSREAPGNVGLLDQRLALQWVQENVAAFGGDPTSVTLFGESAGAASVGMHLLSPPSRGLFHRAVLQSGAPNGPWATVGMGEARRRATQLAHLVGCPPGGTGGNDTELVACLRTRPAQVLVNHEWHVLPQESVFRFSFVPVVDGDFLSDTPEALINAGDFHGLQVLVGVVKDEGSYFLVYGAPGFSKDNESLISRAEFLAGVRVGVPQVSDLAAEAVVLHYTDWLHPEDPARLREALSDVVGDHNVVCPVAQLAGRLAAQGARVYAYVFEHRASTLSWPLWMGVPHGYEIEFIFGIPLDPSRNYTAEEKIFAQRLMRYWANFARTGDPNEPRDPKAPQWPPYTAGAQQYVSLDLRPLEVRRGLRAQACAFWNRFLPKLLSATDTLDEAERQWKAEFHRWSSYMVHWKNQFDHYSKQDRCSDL
# Estrogen receptor (Homo sapiens), sequence (P03372 whole entry, looked up): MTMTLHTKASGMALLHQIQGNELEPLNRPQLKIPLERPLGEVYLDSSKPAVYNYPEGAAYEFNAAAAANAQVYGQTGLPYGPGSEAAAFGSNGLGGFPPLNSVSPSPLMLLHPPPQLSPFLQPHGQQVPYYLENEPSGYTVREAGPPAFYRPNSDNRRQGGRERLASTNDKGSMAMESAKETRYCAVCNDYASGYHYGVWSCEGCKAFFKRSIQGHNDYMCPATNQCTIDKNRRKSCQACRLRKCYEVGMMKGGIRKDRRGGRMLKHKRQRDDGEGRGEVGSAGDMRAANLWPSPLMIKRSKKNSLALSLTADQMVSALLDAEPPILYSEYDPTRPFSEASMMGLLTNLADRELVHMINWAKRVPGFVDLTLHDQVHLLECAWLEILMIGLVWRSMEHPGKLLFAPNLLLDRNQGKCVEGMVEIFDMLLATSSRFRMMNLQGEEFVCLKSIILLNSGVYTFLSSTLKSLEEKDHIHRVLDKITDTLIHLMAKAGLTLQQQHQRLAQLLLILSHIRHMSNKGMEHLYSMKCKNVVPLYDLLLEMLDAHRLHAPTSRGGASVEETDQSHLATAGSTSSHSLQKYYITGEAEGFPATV
# Aromatase (Homo sapiens), sequence (P11511 whole entry, looked up): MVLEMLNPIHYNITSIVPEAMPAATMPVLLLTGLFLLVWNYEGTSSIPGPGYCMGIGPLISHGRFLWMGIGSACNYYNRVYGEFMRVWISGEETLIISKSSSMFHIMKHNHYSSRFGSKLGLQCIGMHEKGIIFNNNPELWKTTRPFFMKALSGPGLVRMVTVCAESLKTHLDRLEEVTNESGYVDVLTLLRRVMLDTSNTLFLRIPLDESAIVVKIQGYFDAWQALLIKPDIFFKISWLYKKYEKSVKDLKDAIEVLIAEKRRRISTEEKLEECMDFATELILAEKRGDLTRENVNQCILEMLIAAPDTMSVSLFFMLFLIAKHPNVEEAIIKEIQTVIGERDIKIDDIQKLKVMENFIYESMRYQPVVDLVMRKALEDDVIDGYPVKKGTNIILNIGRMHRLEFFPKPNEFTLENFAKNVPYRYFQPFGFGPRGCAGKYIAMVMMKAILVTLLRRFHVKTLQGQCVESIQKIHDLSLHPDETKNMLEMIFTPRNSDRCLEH
# Aryl hydrocarbon receptor (Homo sapiens), sequence (P35869 whole entry, looked up): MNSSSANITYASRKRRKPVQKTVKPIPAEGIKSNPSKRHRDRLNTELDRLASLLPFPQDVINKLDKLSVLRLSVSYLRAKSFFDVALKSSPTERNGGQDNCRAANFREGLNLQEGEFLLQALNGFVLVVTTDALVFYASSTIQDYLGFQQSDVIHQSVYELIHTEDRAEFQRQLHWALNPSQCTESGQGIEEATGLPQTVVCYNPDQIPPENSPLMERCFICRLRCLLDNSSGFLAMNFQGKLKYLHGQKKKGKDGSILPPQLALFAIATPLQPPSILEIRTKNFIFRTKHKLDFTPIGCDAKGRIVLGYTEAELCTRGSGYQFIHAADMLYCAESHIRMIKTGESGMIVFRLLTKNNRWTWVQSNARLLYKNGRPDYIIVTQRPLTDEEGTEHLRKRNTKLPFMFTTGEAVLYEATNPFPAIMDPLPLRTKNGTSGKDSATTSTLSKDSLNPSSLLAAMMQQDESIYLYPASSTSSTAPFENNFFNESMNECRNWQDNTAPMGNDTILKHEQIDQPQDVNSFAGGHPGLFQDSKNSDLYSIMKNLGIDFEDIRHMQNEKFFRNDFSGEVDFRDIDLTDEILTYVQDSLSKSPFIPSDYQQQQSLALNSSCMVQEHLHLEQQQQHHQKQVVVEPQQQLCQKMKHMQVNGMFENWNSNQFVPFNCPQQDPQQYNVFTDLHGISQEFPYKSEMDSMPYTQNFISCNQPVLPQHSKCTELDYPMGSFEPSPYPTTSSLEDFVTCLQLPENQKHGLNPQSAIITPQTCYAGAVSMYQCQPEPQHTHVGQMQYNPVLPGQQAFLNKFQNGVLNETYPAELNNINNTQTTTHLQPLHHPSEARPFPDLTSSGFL
smiles,measurement,setting,value
CCCCCCCC[N+](CCCCCCCC)(CCCCCCCC)CCCCCCCC,Potency,[1],70.9 µM (active)
same,Potency,[2],inactive
CCCCCCCCCCC[C@@H](C[C@@H]1OC(=O)[C@H]1CCCCCC)OC(=O)[C@H](CC(C)C)NC=O,Potency,[2],inactive
COc1cc(C[C@H](C)N)c(OC)cc1Br,Potency,[3],inactive
same,outcome,[4],inactive
same,Potency,[5],inactive
same,Potency,[6],inactive
same,outcome,[7],inactive
same,outcome,[8],inactive
same,outcome,[9],inactive
same,outcome,[10],inactive
same,outcome,[11],inactive
same,outcome,[12],inactive
same,outcome,[13],inactive
same,outcome,[14],inactive
same,outcome,[15],inactive
same,outcome,[16],inactive
same,outcome,[17],inactive
same,outcome,[18],inactive
same,Potency,[19],inactive
same,Potency,[20],70.4 µM (active)
same,Potency,[21],inactive
same,Potency,[22],70.4 µM (active)
same,Potency,[23],31.4 µM (active)
same,outcome,[24],inactive
same,outcome,[25],inactive
same,Potency,[26],inactive
same,Potency,[27],inactive
same,Potency,[28],inactive
same,outcome,[29],inactive
same,Potency,[30],15.8 µM (active)
same,Potency,Aromatase (Homo sapiens),inactive
same,outcome,[31],inactive
same,outcome,[32],inactive
same,Potency,[33],inactive

# Reference: PubChem BioAssay (Tox21)
